TRHR agonist: agonists of human TRH receptor. P34981. TRHR cells, calcium flux fluo-8, FDSS agonist mode. activation, % at 2 µM. 0.18% of 360,000 active; also: 0% is about no effect
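TRHR-expressing cells loaded with fluo-8 calcium dye; 23 nL library compound pin-transferred, kinetic FDSS fluorescence (Ex 480/Em 530) recorded about 180 s for agonist-induced calcium release, before a 10 nM TRH EC20 addition for potentiator mode.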
D1 potentiator: enhances dopamine response at the human D1 receptor | P21728 | HEK293 TREx D1 cells, calcium flux, dopamine EC20 potentiation | potentiation, % at 10 µM | 0.036% of 360,000 active | AID 504651; in the data active = potentiation above about 30%; also: 0% is about no effect
Target sequence (P21728 whole entry, looked up): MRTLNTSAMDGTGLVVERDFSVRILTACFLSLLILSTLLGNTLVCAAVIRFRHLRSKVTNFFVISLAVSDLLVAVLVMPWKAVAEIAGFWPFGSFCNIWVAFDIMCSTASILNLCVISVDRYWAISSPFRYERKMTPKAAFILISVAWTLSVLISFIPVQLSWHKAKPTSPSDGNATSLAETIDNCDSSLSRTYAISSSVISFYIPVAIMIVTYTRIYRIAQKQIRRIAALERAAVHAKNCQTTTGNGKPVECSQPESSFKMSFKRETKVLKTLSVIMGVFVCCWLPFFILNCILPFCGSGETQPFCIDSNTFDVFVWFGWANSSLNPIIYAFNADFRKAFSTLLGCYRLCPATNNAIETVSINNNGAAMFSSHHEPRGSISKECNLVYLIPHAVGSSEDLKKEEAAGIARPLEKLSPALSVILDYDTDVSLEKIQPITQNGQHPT
D1 antag: blocks dopamine activation of the human D1 receptor; 3.2% of 360,000 active; activity change, negative = inhibition, % at 10 µM; AID 504652; HEK293 TREx D1 cells, calcium flux, dopamine EC80; active compounds read low; in the data active = activity change below about -30%; also: % is scaled to controls: 0 for no effect and ±100 for the full control effect
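Using tetracycline-induced force-coupled D1 Hek293 cells and a calcium dye, signals were followed for 180 s after compound, then for 180 s after EC80 dopamine, to detect inhibitors.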
TRHR PAM: allosterically enhances the human TRH receptor; P34981; TRHR cells, fluo-8 calcium fluorescence, EC20 TRH enhancement; enhancement, % at 2 µM; 0.66% of 360,000 active; in the data active = enhancement above about 30%; also: 0% is about no effect
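TRHR-expressing cells loaded with fluo-8 calcium dye were read kinetically (ex 480/em 530) during compound addition, then stimulated with an EC20 of TRH (10 nM final). Enhancement of the Gq-mediated intracellular calcium response was scored.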
D1 agonist: human D1 receptor agonism; P21728; HEK293 T-REx D1 cells, calcium flux, agonist mode; activation, % at 2 µM; 1% of 360,000 active; also: 0% is about no effect
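Tetracycline-induced HEK293 TREx D1 cells, force-coupled to calcium signalling, were dye-loaded with a no-wash calcium kit. Compound was pin-added after a 10 s baseline. Fluorescence was read kinetically at 1 cycle/s for 180 s, with calcium rises flagged as agonism.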
Active calls of the source: *; x = not tested or not shown. The list is not random: actives were taken first. Their share in the collection is about 4.7%. Rule as the data show it, unless noted: active = activation above about 30%; inactive = the rest.

SMILES	TRHR agonist	D1 potentiator	D1 antag	TRHR PAM	D1 agonist
COc1cc(Cl)c(C)cc1Nc1nc2ccccc2c2nnc(C)n12	-0.5	-2.9	-4.4	33.0*	2.7
Cc1cc(C)cc(OC(C)C(=O)Nc2c(C(=O)c3ccccc3)oc3ccccc23)c1 (centres undefined)	2.0	-4.5	1.0	-7.1	1.8
CC(O)C(O)C(O)C(O)C1NCCS1 (centres undefined)	-0.4	1.2	-65.9*	-1.2	0.3
CC(C)CC(=O)Nc1ccccc1OCc1cc(=O)n2ccccc2n1	0.4	-1.8	9.4	-4.7	0.3
COc1ccc(NC(=O)CC(C)S(=O)(=O)c2cc3c(cc2C)NC(=O)CO3)cc1OC (centres undefined)	0.7	1.1	1.8	17.9	-0.6
CCOC(=O)c1ccc(NC(=O)CCn2c(=O)c3cccn3c3ccccc32)cc1	-0.6	23.6	-16.4	1.3	85.8*
Cc1cccc(NC(=O)c2c(NC(=O)C(F)(F)F)sc3c2CCCCC3)c1	1.4	-2.5	-37.4*	9.6	33.5*
Cc1ccc2nc(SCc3ccc([N+](=O)[O-])cc3)[nH]c2c1	1.8	-4.8	-35.3*	-11.1	2.9
O=C(Nc1nnc(SCC(=O)N2CCOCC2)s1)C1CC(=O)N(c2ccc(F)cc2)C1 (centres undefined)	0.6	-4.2	-47.5*	1.4	0.3
CCC1=C(OC(=O)N(CC)CC)N2C(=O)OC(=NCc3ccccc3)[C@]2(C)[C@H]2C1=CC[C@H]1C(=O)N(CC)C(=O)[C@H]12	-0.4	-7.9	-34.5*	-6.4	1.1
CC(=O)c1nn(-c2ccc(OC(F)(F)F)cc2)nc1Nc1ccc(Cl)cc1	4.0	-1.8	2.0	-3.6	8.3
COc1cccc(COC(=O)C2CCN(S(=O)(=O)c3ccc(C)cc3)CC2)c1OC	0.5	0.7	-37.9*	-8.1	10.5
Cc1ccc(C(=O)c2oc3ccccc3c2NC(=O)COc2ccc(C(C)(C)C)cc2)cc1	-0.5	-2.0	1.1	2.8	1.6
COc1ccc(N(Cc2cccs2)C(=O)c2ccccc2C)cc1	-0.1	1.2	-36.5*	-5.2	4.3
O=C(N/N=C/c1ccc([N+](=O)[O-])cc1)c1cccnc1	-0.1	-5.3	27.9	1.3	-1.6
CCCCn1cc(S(=O)(=O)c2ccc(OC)cc2)c(=O)c2cc(F)c(F)cc21	-0.6	0.5	-38.8*	3.2	-0.7
Cc1ccc(/C=N/NC(=O)Cn2nnc(N)n2)cc1	0.1	-8.0	-74.1*	-21.5	1.5
CS(=O)(=O)N1CCC(C(=O)Nc2cc(Cl)ccc2Cl)CC1	-0.8	0.6	2.3	3.9	1.4
CNS(=O)(=O)c1cccc(C(=O)OC2CCOC2=O)c1 (centres undefined)	1.3	x	-10.0	-3.2	7.3
S=C(NCc1cccnc1)Nc1ccc(Cl)c(Cl)c1	2.9	-4.2	-45.6*	-13.7	27.8
CC(O)c1cccc(NC(=O)CCCc2ccccc2)c1 (centres undefined)	2.9	1.2	3.4	-2.6	1.2
O=C(COc1ccc(Cl)cc1)N1CCN(c2ccc([N+](=O)[O-])c(N3CCCCC3)c2)CC1	0.0	-2.4	-31.1*	0.0	3.2
O=C(Nc1ccc(Cl)cc1)Nc1nc(-c2ccccc2O)cs1	1.4	-7.7	-37.5*	-7.0	23.7
CSc1nc(-c2ccco2)nn1C(=O)c1ccccc1	-0.3	-3.1	13.0	18.3	4.1
O=S(=O)(c1ccc2c(c1)C(O)c1ccccc1CC2)C(F)(F)F (centres undefined)	0.5	-5.1	-23.2	-0.2	2.7
SMILES	TRHR agonist	D1 potentiator	D1 antag	TRHR PAM	D1 agonist
CCOC(=O)c1scc(-c2ccccc2)c1S(=O)(=O)Nc1ccc(N(C)C)cc1	-0.6	-5.2	-8.6	52.6*	1.9
COc1ccc(-n2cccc2/C=C2\C(=N)N3N=C(c4ccco4)SC3=NC2=O)cc1	0.5	-2.6	8.2	4.8	2.2
O=C(CNC(=O)c1cccc2ccccc12)OC(C(=O)Nc1cc(C(F)(F)F)ccc1Cl)c1ccccc1 (centres undefined)	2.1	5.0	12.7	-3.6	-1.4
COC(=O)c1ccc(NC(=O)CC2C(=O)N(c3ccc(Cl)cc3)C(=O)N2Cc2cccs2)cc1 (centres undefined)	0.6	-2.9	-13.2	2.7	1.0
COc1ccccc1N1CCN(/N=C\c2sccc2C)CC1	-0.4	-4.3	-43.1*	-5.6	5.1
COc1ccccc1C(=O)n1nc(-c2ccco2)nc1SC	-0.3	-11.4	-34.4*	-2.6	1.7
COc1ccc(NC(=O)c2c(C)oc3ccc(O)c(CN4CCC(C)CC4)c23)cc1Cl	0.3	0.1	17.4	2.5	7.7
CCOC(=O)c1c(C)[nH]c(C(=O)NCc2ccco2)c1C	0.1	-6.5	-71.4*	3.1	0.2

Source: PubChem BioAssay (National Center for Advancing Translational Sciences (NCATS))
